The values that follow come from PubChem BioAssay (NCATS).

Results filed as inconclusive are left out. Values without a mark were called inactive. Calls of active or inactive are those of the source. Calls follow the shape of the dose curve; as a rule, active = well fitted curve in the direction sought with a large enough effect; inconclusive = small, poorly fitted or top-dose-only effect, or another doubt; inactive = no such curve, though single readings can be large; an effect the other way counts as inactive or inconclusive. Where a SMILES comes first, the peptide text is derived from it. [ ]: non-standard residue; d: D form.

Experiment [1] is described as follows: Primary qHTS for inhibitors of nuclear receptor binding SET domain protein 2 (NSD2) in an isogenic RCH-ACV NSD2 p.E1099K mutant (9B) (AID 1645876). (In general: qHTS replaces the single test concentration by a dilution series.)
The nature of experiment [2]: Primary qHTS for inhibitors of nuclear receptor binding SET domain protein 2 (NSD2) in an RCH-ACV wild type WT cells (2C) (AID 1645877).
% is scaled to controls: 0 for no effect and ±100 for the full control effect.
Also: nearly all actives have a fitted effect of over 70% in size.

As for `CC(=O)O[C@@H]1[C@H](O[C@@H]2O[C@H](CO)[C@@H](O)[C@H](O)[C@H]2O)[C@@H](O[C@@H]2O[C@@H](C)[C@H](O)[C@@H](O[C@@H]3O[C@H](CO)[C@@H](O)[C@H](O)[C@H]3O)[C@H]2O)[C@H](OC(=O)C23CCC4(C)C(=CCC5C6(C)CC(O)C(O[C@@H]7O[C@H](C(=O)O)[C@@H](O)[C@H](O)[C@H]7O)C(C)(C(=O)O)C6CCC54C)C2CC(C)(C)CC3O)O[C@@H]1C` (some centres not stated), the outcome in experiment [1] is “inactive [at 9.23 µM]”. Further, the activity change, negative = cell killing in experiment [2] is 0.269% [at 9.23 µM].

With `O=C(O)c1cc(O[C@@H]2O[C@H](CO[C@@H]3OC[C@@H](O)[C@H](O)[C@H]3O)[C@@H](O)[C@H](O)[C@H]2O)c2ccccc2c1O`, the Potency result in experiment [1] and in experiment [2] was “inactive” in each case.

With `CC(=O)OC1C(O)C(C)=C(CCC(C)CC(=O)O)C2(C)CCCC(C)(C)C12` (configuration not stated), the Potency entry in experiment [1] and in experiment [2] was “inactive” each time.

In the case of `C=C/C=C/[C@@H]1OC[C@H](/C=C/C=C/C)[C@H]1O`, the Potency entry in experiment [1] and in experiment [2] was “inactive” throughout.

For the compound `C=C[C@](C)(CC/C=C(\C)C(=O)O)O[C@@H]1OC[C@H](O)[C@H](O)[C@H]1O`, the Potency entry in experiment [1] and in experiment [2] was “inactive” throughout.

`CC(/C=C/C1(O)C(C)CC(O)CC1(C)C)OC1OC(CO)C(O)C(O)C1O` (configuration not stated): the Potency entry in experiment [1] and in experiment [2] was “inactive” in each case.

For `O=C(O)C[C@H]1CCC(=O)[C@@H]1C/C=C\CCOC1OC(CO)C(O)C(O)C1O` (some centres not stated), the Potency result in experiment [1] and in experiment [2] was “inactive” each time.

In the case of `C=C1CC[C@H]2[C@@](C)(CCC(O)[C@@]2(C)CO)[C@@H]1C/C=C(/C(=O)O)C(O)CO` (some centres not stated), the Potency entry in experiment [1] and in experiment [2] was “inactive” in each case.

For `COc1ccc(/C=C/C(=O)O[C@H]2[C@@H]3C=CO[C@@H](O[C@@H]4O[C@H](CO)[C@@H](O)[C@H](O)[C@H]4O)[C@@H]3[C@@]3(CO)O[C@@H]23)cc1O`, the Potency entry in experiment [1] and in experiment [2] was “inactive” each time.

`COC(=O)C1=CO[C@@H](O[C@@H]2O[C@H](COC(=O)/C=C/c3cc(OC)c(O)c(OC)c3)[C@@H](O)[C@H](O)[C@H]2O)[C@@H]2C(CO)=CC[C@H]12`: the Potency result in experiment [1] and in experiment [2] was “inactive” throughout.

`CC(=O)Oc1cc2c(s1)CCN([C@H](C(=O)C1CC1)c1ccccc1F)C2`: the Potency result in experiment [1] and in experiment [2] was “inactive” throughout.

As for `COc1ccc(C(O[C@@H]2O[C@H](CO)[C@@H](O)[C@H](O)[C@H]2O)C(CO)Oc2ccc(/C=C/CO)cc2OC)cc1O` (some centres not stated), the Potency result in experiment [1] and in experiment [2] was “inactive” in each case.

Regarding `CC1=CC(=O)C2C(C)(C)CC(O)CC2(C)C1CO` (configuration not stated), the Potency entry in experiment [1] and in experiment [2] was “inactive” each time.

In the case of `CC(C)(O)C1=CCC23COC(C2)C(O)(C(=O)O)CCC13` (configuration not stated), the Potency result in experiment [1] and in experiment [2] was “inactive” throughout.

Regarding `C=CC(C)(O)CO[C@@H]1O[C@H](CO)[C@@H](O)[C@H](O)[C@H]1O` (some centres not stated), the Potency entry in experiment [1] and in experiment [2] was “inactive” each time.

Turning to `CC(C)C1=CC2=CCC3[C@](C)(CCC[C@@]3(C)C(=O)O)C2CC1O` (some centres not stated), the Potency result in experiment [1] and in experiment [2] was “inactive” in each case.

For the compound `COC(=O)CC1(O)C(=O)Nc2ccccc21` (configuration not stated), the Potency result in experiment [1] and in experiment [2] was “inactive” each time.

For `CC1(C)CC[C@]2(C(=O)O)CC[C@]3(C)C(=CCC4[C@@]5(C)CC[C@H](O[C@@H]6O[C@H](C(=O)O)[C@@H](O)[C@H](O)[C@H]6O)C(C)(CO)C5CC[C@]43C)C2C1` (some centres not stated), the Potency entry in experiment [1] and in experiment [2] was “inactive” throughout.

Consider `CC1(O)CCC2C(C(=O)O)=COC(OC3OC(CO)C(O)C(O)C3OC(=O)/C=C/c3ccc(O)cc3)C21` (configuration not stated), for which the Potency result in experiment [1] and in experiment [2] was “inactive” each time.

As for `COc1c(C)c2c(c(O)c1C/C=C(\C)CC/C=C(\C)CCC(=O)O)C(=O)OC2`, the Potency result in experiment [1] and in experiment [2] was “inactive” throughout.

As for `CC(=O)N[C@H](Cc1ccc(O)cc1)C(=O)N[C@H](CCCN=C(N)N)C(=O)N[C@H](Cc1ccccc1)C(N)=O` (Ac-[dY]-[dR]-[dF]-NH2), the Potency result in experiment [1] and in experiment [2] was “inactive” in each case.

For the compound `C=CC(C)(C)C1(CC2NC(=O)C3CCCN3C2=O)C(=O)Nc2cc3c(cc21)C=CC(C)(C)O3` (configuration not stated), the Potency entry in experiment [1] and in experiment [2] was “inactive” throughout.

With `C=C1CC[C@H]2[C@@](C)(CCC[C@@]2(C)C(=O)O)[C@@H]1CCC(C)CCO` (some centres not stated), the Potency entry in experiment [1] and in experiment [2] was “inactive” each time.

Take `CCn1cc(C2=NOC(C(=O)Nc3c(C)n(C)n(-c4ccccc4)c3=O)C2)c(C)n1` (configuration not stated): the Potency entry in experiment [1] and in experiment [2] was “inactive” each time.

`C=CC1C(O[C@@H]2O[C@H](CO)[C@@H](O)[C@H](O)[C@H]2O)OC=C(C(=O)OC)C1CC(=O)O` (some centres not stated): the Potency entry in experiment [1] and in experiment [2] was “inactive” each time.

As to `CC(C)C1(O[C@@H]2O[C@H](CO)[C@@H](O)[C@H](O)[C@H]2O)CC=C(CO)CC1` (some centres not stated), the Potency result in experiment [1] and in experiment [2] was “inactive” throughout.
